According to PubChem BioAssay (Tox21):
Several values for one entry are separate records, joined by “and”; a condition that tells them apart may be missing. Equal entries are not always repeated. Results filed as inconclusive are left out. Activity calls are given as the source filed them. Unless noted, calls follow the shape of the dose curve; as a rule, active = well fitted curve in the direction sought with a large enough effect in the repeat runs; inconclusive = weak or mixed curves; inactive = flat fitted curve, though single readings scatter.

Experiments:
[1] = qHTS assay to test for compound auto fluorescence at 460 nm (blue) in HEK293 cell free culture (AID 720681)
Summary of the method: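 Blue fluorescence (Ex 405/Em 460 nm, triamterene-equivalent) was read immediately after pin transfer of compound or DMSO into medium (DMEM, 10% FBS) without cells.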

[2] = qHTS assay to test for compound auto fluorescence at 535 nm (green) in HEK293 cell free culture (AID 720682); also: potency is read from the fitted curve at half-maximal effect
Summary of the method: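 Green-channel intensity (Ex/Em 485/535 nm) was recorded from compound-treated wells containing only DMEM with 10% FBS. Fluorescein provided the equivalency standard.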

[3] = qHTS assay to test for compound auto fluorescence at 590 nm (red) in HEK293 cell free culture (AID 720683)
Summary of the method: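 Red-channel autofluorescence of compounds in culture medium (DMEM, 10% FBS), no cells, measured at 540/590 nm. Rose Bengal sodium is the reference fluorophore for equivalence.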

[4] = qHTS assay to test for compound auto fluorescence at 590 nm (red) in HepG2 cell free culture (AID 720684)
Summary of the method: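 Plate contents were MEM with 10% FBS plus test compound or DMSO, no cells. Fluorescence was recorded with 540 nm excitation and 590 nm emission.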

[5] = qHTS assay to test for compound auto fluorescence at 460 nm (blue) in HepG2 cell free culture (AID 720685)
Summary of the method: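 Compound (23 nL) or DMSO pinned into cell-free MEM with 10% FBS; blue fluorescence read at 405/460 nm excitation/emission, expressed as auto-fluorescence equivalency to triamterene.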

[6] = qHTS assay to test for compound auto fluorescence at 535 nm (green) in HepG2 cell free culture (AID 720686); also: potency is read from the fitted curve at half-maximal effect
[7] = biological target: Glucocorticoid receptor (Homo sapiens) (UniProt P04150); assay: qHTS assay to identify small molecule agonists of the glucocorticoid receptor (GR) signaling pathway (AID 720691; active = well fitted activation curve with a large enough effect in the signal ratio in the repeat runs, not every such curve was filed as active; the % refers to the signal ratio)
Sequence of Glucocorticoid receptor (Homo sapiens) (P04150 whole entry, looked up): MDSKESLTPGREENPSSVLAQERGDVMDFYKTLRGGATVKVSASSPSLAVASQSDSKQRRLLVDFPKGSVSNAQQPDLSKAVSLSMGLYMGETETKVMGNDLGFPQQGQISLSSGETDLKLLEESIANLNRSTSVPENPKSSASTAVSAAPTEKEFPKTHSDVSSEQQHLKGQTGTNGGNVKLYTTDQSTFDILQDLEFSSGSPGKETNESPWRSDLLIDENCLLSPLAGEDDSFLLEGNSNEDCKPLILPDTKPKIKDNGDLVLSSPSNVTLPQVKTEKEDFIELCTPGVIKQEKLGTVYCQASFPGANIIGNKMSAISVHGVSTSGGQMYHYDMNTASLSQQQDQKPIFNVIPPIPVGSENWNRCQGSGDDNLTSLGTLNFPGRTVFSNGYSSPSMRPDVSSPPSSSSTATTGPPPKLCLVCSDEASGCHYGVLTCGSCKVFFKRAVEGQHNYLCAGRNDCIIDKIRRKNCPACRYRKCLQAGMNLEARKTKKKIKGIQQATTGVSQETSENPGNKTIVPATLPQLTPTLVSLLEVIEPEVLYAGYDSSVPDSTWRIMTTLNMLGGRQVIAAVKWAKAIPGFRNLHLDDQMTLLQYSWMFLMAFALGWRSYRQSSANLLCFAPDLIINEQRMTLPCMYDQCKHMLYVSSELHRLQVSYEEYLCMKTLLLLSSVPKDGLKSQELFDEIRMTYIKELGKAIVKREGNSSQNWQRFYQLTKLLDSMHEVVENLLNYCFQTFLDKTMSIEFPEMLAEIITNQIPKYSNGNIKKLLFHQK
Summary of the method: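 Beta-lactamase reporter activity, read as fluorescence intensity, was measured in GR-bla HeLa cells exposed to compounds for 18 h at 37 C and then loaded with LiveBLAzer B/G FRET substrate for 2 h at room temperature.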

[8] = biological target: Glucocorticoid receptor (Homo sapiens) (UniProt P04150); assay: qHTS assay to identify small molecule antagonists of the glucocorticoid receptor (GR) signaling pathway (AID 720692; active = well fitted inhibition curve with a large enough effect in the signal ratio in the repeat runs, not every such curve was filed as active; the % refers to the signal ratio)
Summary of the method: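 Fluorescence from cleaved LiveBLAzer B/G FRET substrate reports GRE-driven beta-lactamase in HeLa cells; compounds are tested against 5 nM dexamethasone (final) over 18 h at 37 C, substrate incubation 2 h at room temperature.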

[9] = qHTS assay to test for compound auto fluorescence at 460 nm (blue) in HepG2 cells (AID 720687)
Summary of the method: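 Blue-channel autofluorescence (Ex/Em 405/460 nm, triamterene-equivalent) was measured after 1 hr compound exposure at 37 C, 5% CO2. Cells were HepG2, plated overnight at 37 C in MEM plus 10% FBS.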

Measured: Potency
Tags tell the direction and shape of the fitted curve or compound fluorescence and quenching.

C=CS(=O)(=O)O
not listed: [9]
inactive: all other assays above

C=C(C)C(=O)O
not listed: [8]
inactive: all other assays above

CCn1c2ccccc2c2cc(N)ccc21
inactive: [1] | [2] | [3] | [5] | [6]

CO[Si](OC)(OC)c1ccccc1
not listed: [4]
inactive: all other assays above

C/C=C/c1ccc(OCC)c(O)c1
inactive: all assays above

CCN1CCCC1CNC(=O)c1cc(S(=O)(=O)CC)c(N)cc1OC (stereo not drawn)
inactive: all assays above

c1ccc2n[nH]nc2c1
not listed: [4] | [9]
inactive: all other assays above

CC(C)CCOC(=O)c1ccc(N(C)C)cc1
not listed: [7] | [8]
inactive: all other assays above

O=C1OC2(c3ccc(O)cc3Oc3cc(O)ccc32)c2ccccc21
active: [2] 3.55 µM [fluorescent] and 3.98 µM [fluorescent] | [6] 3.16 µM [fluorescent] and 2.82 µM [fluorescent] and 3.55 µM [fluorescent]
not listed: [7] | [8]
inactive: all other assays above

NC12CC3CC(CC(C3)C1)C2
inactive: all assays above

COc1cc(C(=S)N2CCOCC2)ccc1O
inactive: all assays above

O=C(Oc1ccccc1)c1ccccc1O
inactive: all assays above

NC(=Nc1ccccc1)Nc1ccccc1
not listed: [9]
inactive: all other assays above
